± gives the standard deviation of the averaged measurements.
What was measured:
DLD1 [1] = experiment: cell viability (CellTiter-Glo) relative to plate median (fraction of plate median); higher = more viable cells; settings: 5 µM; treatment time 24 h; reporter: 7TFP
Method in brief: (§1)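 On parallel plates, a Tecan F500 reader recorded either firefly luciferase or CellTiterGlo luminescence. The plates held colorectal cancer cells stably transduced with lentiviral TCF/Wnt firefly luciferase reporters (7TFP or TCF4/Wnt), seeded in 384-well format and treated 24 h later with library compounds at a final 5 µM for 24 h. Per-well signals were normalised to the plate median (webcellHTS2, additive, no log transformation), and two independent replicates were averaged.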

HCT116 = experiment: as above; settings: 5 µM; treatment time 24 h; reporter: TCF4/Wnt
Method in brief: as §1

SW480 [2] = experiment: as above; settings: 5 µM; treatment time 24 h; reporter: 7TFP
Method in brief: as §1

DLD1 [3] = experiment: TCF/Wnt firefly luciferase reporter signal relative to plate median (fraction of plate median); higher = higher Wnt reporter signal; settings: 5 µM; treatment time 24 h; reporter: 7TFP
Method in brief: as §1

SW480 [4] = experiment: as above; settings: 5 µM; treatment time 24 h; reporter: 7TFP
Method in brief: as §1

Row | Structure (SMILES) | cell viability (DLD1 [1]) | cell viability (HCT116) | cell viability (SW480 [2]) | TCF/Wnt firefly luciferase reporter signal (DLD1 [3]) | TCF/Wnt firefly luciferase reporter signal (SW480 [4])
1 | O=C1c2ccccc2-c2cccc3cccc1c23 | 1 ± 0.084 | 0.852 ± 0.088 | 0.991 ± 0.028 | 0.912 ± 0.056 | 0.987 ± 0.033
2 | Nc1ncn[nH]1 | 0.973 ± 0.067 | 1.09 ± 0.11 | 1 ± 0.029 | 0.957 ± 0.089 | 0.978 ± 0.012
3 | COc1cc([C@@H]2c3cc4c(cc3[C@H](O)[C@H]3COC(=O)[C@@H]23)OCO4)cc(OC)c1OC | 1.04 ± 0.1 | 0.774 ± 0.025 | 1.22 ± 0.11 | 0.819 ± 0.052 | 0.887 ± 0.057
4 | C/C=C/c1ccc2c(c1)OCO2 | 0.951 ± 0.13 | 0.998 ± 0.059 | 0.986 ± 0.049 | 1.04 ± 0.17 | 1.05 ± 0.1
5 | CC1NC(=O)C(NC(=O)c2cnc3ccccc3n2)COC(=O)C(C(C)C)N(C)C(=O)C2CSSCC(C(=O)N(C)C(C(C)C)C(=O)OCC(NC(=O)c3cnc4ccccc4n3)C(=O)NC(C)C(=O)N2C)N(C)C1=O (stereo not given) [Triostin A] | 0.968 ± 0.028 | 0.984 ± 0.08 | 0.992 ± 0.054 | 0.941 ± 0.073 | 0.871 ± 0.037
6 | O=C1C=C2C=C[C@@H]3C[C@@]2(O1)[C@H]1CCCCN31 | 1.1 ± 0.057 | 1.11 ± 0.064 | 1.02 ± 0.063 | 1.01 ± 0.023 | 0.988 ± 0.013
7 | N=C(NCCC[C@H](N)C(=O)O)N[N+](=O)[O-] | 0.944 ± 0.14 | 0.966 ± 0.047 | 0.9515 ± 0.0064 | 1.07 ± 0.05 | 0.947 ± 0.09
8 | CCN1C[C@]2(COC)[C@H](O)C[C@H](OC)[C@@]34[C@@H]5C[C@@]6(O)[C@H](OC(=O)c7ccccc7)[C@@H]5[C@@](OC(C)=O)([C@@H]([C@H](OC)[C@H]23)[C@@H]14)[C@@H](O)[C@@H]6OC | 0.943 ± 0.066 | 1.04 ± 0.05 | 1.02 ± 0.06 | 0.931 ± 0.057 | 0.955 ± 0.19
9 | COc1ccc2c(c1)[C@]13CCCC[C@@H]1[C@H](C2)N(C)CC3 | 1 ± 0.053 | 0.992 ± 0.096 | 1.02 ± 0.035 | 1.03 ± 0.14 | 1 ± 0.023
10 | Cc1cc(O)ccc1Cl | 1.04 ± 0.035 | 0.994 ± 0.023 | 1.02 ± 0.028 | 0.941 ± 0.015 | 0.834 ± 0.069
11 | COc1ccc2c(c1O)-c1c(OC)c(OC)cc3c1[C@H](C2)N(C)CC3 | 0.993 ± 0.067 | 1.055 ± 0.0071 | 1 ± 0.035 | 0.885 ± 0.089 | 0.926 ± 0.012
12 | CC(=O)OCC1=C(C(=O)O)N2C(=O)[C@@H](NC(=O)CCC[C@@H](N)C(=O)O)[C@H]2SC1 | 0.955 ± 0.13 | 0.906 ± 0.13 | 0.9165 ± 0.0064 | 1.175 ± 0.0071 | 1.09 ± 0.05
13 | O=[N+]([O-])O[C@H]1CO[C@H]2[C@@H]1OC[C@H]2O[N+](=O)[O-] | 1 | 1.07 ± 0.014 | 1.05 ± 0.028 | 1.02 ± 0.11 | 1.11
14 | Nc1ccncc1 | 1.025 ± 0.0071 | 1.07 ± 0.028 | 1 ± 0.1 | 1.03 ± 0.054 | 1.13 ± 0.071
15 | C=C1[C@@H]2CCC3[C@@](CC[C@@H]4[C@H](C(=O)O)C[C@@H](O[C@@H]5O[C@H](CO)[C@@H](OS(=O)(=O)O)[C@H](OS(=O)(=O)O)[C@H]5OC(=O)CC(C)C)C[C@@]34C)(C2)[C@@H]1O (stereo not given in full) | 1 ± 0.093 | 1.04 ± 0.061 | 1.01 ± 0.054 | 1.03 ± 0.072 | 0.9585 ± 0.0064
16 | COc1ccc(OC)c(C(O)C(C)N)c1 (stereo not given) | 0.976 ± 0.1 | 0.974 ± 0.037 | 0.926 ± 0.029 | 0.976 ± 0.031 | 1.13 ± 0.11
17 | FC(F)(F)c1cccc(N2CCNCC2)c1 | 1.04 ± 0.13 | 1.05 ± 0.086 | 1.02 ± 0.014 | 0.943 ± 0.015 | 1.02 ± 0.045
18 | O=[N+]([O-])c1cc(O)c(O)c([N+](=O)[O-])c1 | 0.891 ± 0.081 | 0.942 ± 0.096 | 1.03 ± 0.073 | 0.831 ± 0.27 | 0.852 ± 0.044
19 | C/C=C(\C)C(=O)O[C@H]1C[C@@H](OC(C)=O)[C@@]2(C(=O)OC)CO[C@H]3[C@@H](O)[C@@](C)([C@]45O[C@@]4(C)[C@H]4C[C@@H]5O[C@@H]5OC=C[C@@]54O)[C@H]4[C@]1(CO[C@]4(O)C(=O)OC)[C@@H]32 | 0.998 ± 0.017 | 0.999 ± 0.087 | 0.959 ± 0.051 | 0.973 ± 0.052 | 0.962 ± 0.04
20 | OC[C@@H]1CCCN2CCCC[C@H]12 | 1.04 ± 0.014 | 1 ± 0.053 | 0.995 ± 0.036 | 0.898 ± 0.14 | 0.964 ± 0.065
21 | NC(=O)c1ccc(N)nc1 | 1.1 ± 0.13 | 1.1 | 1.01 ± 0.16 | 1.01 ± 0.067 | 0.91 ± 0.037
22 | COc1cccc2c1cc([N+](=O)[O-])c1c(C(=O)O)cc3c(c12)OCO3 | 0.983 ± 0.052 | 1.06 ± 0.098 | 1.01 ± 0.018 | 1.28 ± 0.12 | 1.1 ± 0.13
23 | CC(C)CCCC1(C)C=Cc2c(O)c3c(c(CCC(C)C)c2O1)OC12C(CC4CC1C(C)(C)OC2(CCC(C)C(=O)O)C4O)C3=O (stereo not given) | 1.08 ± 0.042 | 0.997 ± 0.0042 | 1.07 ± 0.092 | 1.06 ± 0.014 | 1.06 ± 0.092
24 | CC1(C)C(=O)C=C[C@]2(C)[C@H]3CC[C@@]4(C)[C@H](c5ccoc5)OC(=O)[C@H]5O[C@]54[C@]3(C)[C@H](O)C[C@@H]12 | 1.01 ± 0.12 | 1.08 ± 0.028 | 0.989 ± 0.016 | 0.904 ± 0.028 | 0.972 ± 0.097
25 | C[C@]12CC[C@H](O)C[C@@H]1CC[C@@H]1[C@@H]2CC[C@]2(C)C(=O)CC[C@@H]12 | 0.956 ± 0.038 | 0.9945 ± 0.0078 | 1.01 ± 0.11 | 1.075 ± 0.0071 | 1.01 ± 0.033
26 | CC[C@@H](CO)NC(=O)[C@@H]1C=C2c3cccc4[nH]cc(c34)C[C@H]2N(C)C1 | 0.968 ± 0.045 | 1.02 ± 0.028 | 0.957 ± 0.054 | 1.04 ± 0.028 | 1.075 ± 0.0071
